This is an account of results in PubChem BioAssay (NCI).

Holding throughout (assay): NCI-60 one-dose screen, 48 h (100 = growth as untreated, 0 = no growth, -100 = all killed)
Holding throughout (conditions): 10 µM unless noted

The test system of assay [1] is SR leukemia.
Assay [2] deals with RPMI-8226 leukemia.
The test system of assay [3] is OVCAR-8 ovarian.
The test system of assay [4] is OVCAR-5 ovarian.
Assay [5] relates to OVCAR-4 ovarian.
In assay [6] the test system is SK-OV-3 ovarian.
Assay [7] deals with IGROV1 ovarian.
In assay [8] the test system is OVCAR-3 ovarian.
The test system of assay [9] is HS 578T breast.
Assay [10] deals with NCI/ADR-RES ovarian.
Assay [11] deals with T-47D breast.
The subject of assay [12] is BT-549 breast.
The test system of assay [13] is MDA-MB-435 melanoma.
Assay [14] concerns SW-620 colon.
Assay [15] concerns MCF7 breast.
Assay [16] deals with HCT-116 colon.
The subject of assay [17] is HCC-2998 colon.
The subject of assay [18] is KM12 colon.

This is part of a sample that, as a whole, favours compounds with a hit. Of some 83,000 tested, about 20% had one in any assay.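 In brief: 96-well plates, 48 h treatment, single concentration, percent growth endpoint.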 Unmarked numbers belong to inactive results. Activity calls are given as the source filed them. Rule for the calls: active = growth percent below 10; inactive = the rest.

As to `O=C(Nc1ccc(F)cc1)c1cc(-c2ccc(F)cc2F)ccc1O`, the growth in assay [1] is 26.2%; in assay [2], -11.7% (active); in [3], 7.54% (active); in assay [4] it was 69.4%; in assay [5], 11.2%; in assay [6], -8.88% (active). Also, the growth in [7] was 14.7%; in [8] it was 6.06% (active); in assay [9], 6.19% (active); in assay [10], 5.27% (active); in [11] it was -4.71% (active); in [12] it was -10.3% (active). The growth was 5.11% (active) in assay [13]; 17% in assay [14]; 2.19% (active) in assay [15]; 2.09% (active) in assay [16]; 31.5% in assay [17]; 6.07% (active) in assay [18].

With `CN1C(=O)N(C)C2Nn3c(s/c(=C\c4ccccn4)c3=O)=NC21` (centres undefined), the growth in [1] is 109%; in [2], 105%; in [3], 101%; in [4] it was 104%; in [5], 104%; in assay [6], 114%. Moreover, the growth was 98.3% in assay [7]; 106% in [8]; 113% in [9]; 103% in assay [10]; 102% in [11]; 103% in [12]. Moreover, the growth in assay [13] was 99.2%; in assay [14], 105%; in assay [15], 89.3%; in [16] it was 100%; in assay [17] it was 109%; in [18] it was 106%.

Regarding `CN(c1ccc(Br)cc1)S(=O)(=O)c1ccc(-c2cnc(C3CC3)o2)cc1`, the growth is 34.4% in [1]; 15.9% in assay [2]; 33.2% in assay [3]; 46.7% in assay [4]; 70.1% in assay [5]; 73.7% in assay [6]. Moreover, the growth in [7] was 29.9%; in [8], 23.7%; in assay [9], 35.8%; in assay [10], 2.5% (active); in [11] it was 55.1%; in [12], 19.3%. Moreover, the growth was -12.1% (active) in assay [13]; 27.9% in [14]; 21.1% in assay [15]; 14.5% in assay [16]; 16.4% in assay [17]; 23.2% in assay [18].

Regarding `O=C1[C@@H]2Cc3c([nH]c4ccccc34)[C@H](c3c(Cl)cccc3Cl)N2C(=O)CN1C1CCN(Cc2c(F)cccc2F)CC1`, the growth in assay [1] is 35.4%; in [2] it was 67.9%; in assay [3] it was 79.3%; in [4], 92.4%; in [5], 76.3%; in assay [6], 96.8%. Also, the growth is 59.5% in assay [7]; 113% in [8]; 44.7% in assay [9]; 85.3% in [10]; 94.9% in [11]; 80.4% in assay [12]. For the same molecule, the growth in [13] is 85.1%; in [14], 72.1%; in assay [15], 40.4%; in assay [16] it was 15.7%; in assay [17] it was 63.8%; in assay [18], 74.5%.

Take `O=C1[C@H]2Cc3c([nH]c4ccccc34)[C@@H](c3c(Cl)cccc3Cl)N2C(=O)CN1C1CCN(Cc2ccccc2)CC1`: the growth was 32.7% in assay [1]; 60.3% in assay [2]; 74.5% in assay [3]; 107% in [4]; 83.9% in assay [5]; 115% in assay [6]. For the same molecule, the growth in assay [7] is 70.3%; in assay [8], 109%; in assay [9], 87.6%; in assay [10] it was 92.8%; in assay [11], 102%; in assay [12] it was 106%. Also, the growth was 0.213% (active) in assay [13]; 44.5% in [14]; 47.5% in [15]; -1.46% (active) in assay [16]; 102% in [17]; 84.5% in [18].

In the case of `C#CCOc1ccc(C(Nc2cc(Cl)ccc2Cl)c2nnnn2C2CCCCC2)cc1` (centres undefined), the growth in assay [1] is 87.6%; in assay [2], 81.1%; in assay [3], 91.3%; in [4], 93.1%; in assay [5], 93.3%; in assay [6], 100%. Besides, the growth in [7] is 80.4%; in [8], 95.6%; in [9], 87.4%; in [10], 80.2%; in assay [11] it was 67.5%; in [12], 93.6%. In addition, the growth in [13] is 102%; in [14] it was 91.8%; in [15], 73.4%; in assay [16], 56.3%; in assay [17], 90.1%; in [18], 92%.

`COc1cccc(/C=C/C(=O)c2ccc(NC(=O)COc3cccc4cccnc34)cc2)c1`: the growth was 74.6% in [1]; 73.4% in assay [2]; 98.1% in assay [3]; 103% in assay [4]; 101% in assay [5]; 104% in [6]. Further, the growth in assay [7] was 100%; in assay [8], 102%; in assay [9], 100%; in assay [10], 90.8%; in assay [11], 82.9%; in [12] it was 86.1%. Moreover, the growth in [13] was 100%; in assay [14], 94.3%; in [15] it was 52.4%; in [16], 3.49% (active); in assay [17], 99.3%; in assay [18], 96.3%.

Regarding `CCCCOc1ccc(S(=O)(=O)N2CCN(c3nccc(N4CCOCC4)n3)CC2)cc1`, the growth in assay [1] is 46.3%; in assay [2], 6.35% (active); in assay [3] it was 49.5%; in assay [4] it was 56.2%; in assay [5] it was 49.4%; in assay [6] it was 12.8%. For the same molecule, the growth was 9.51% (active) in assay [7]; 105% in assay [8]; 69.4% in [9]; 31.2% in assay [10]; 69% in assay [11]; 13% in assay [12]. Besides, the growth in assay [13] was 14.5%; in assay [14], 34.8%; in assay [15] it was 87.5%; in assay [16], 12.6%; in assay [17], 33.8%; in [18], 16%.
